Test results: the supplement of paper PMC8975748
Counter-ions that a name gives are not always drawn. ± gives the standard deviation of the averaged measurements.

Assays:
[1] = test system: Saccharomyces cerevisiae BY4741 SeMeCo community; test: mean cell size (pixel area) (pixels); higher = larger cells; details: 10 µM; 24 h; SM minimal medium
Procedure, shortened: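 Yeast cells were fixed with paraformaldehyde, imaged by automated confocal microscopy and analysed in Harmony to obtain mean cell pixel area per well. They came from a four-plasmid fluorescent Saccharomyces cerevisiae BY4741 community, each plasmid complementing one auxotrophy and carrying a fluorescent marker. Before imaging, 70 µl of culture at OD600 = 0.3 was incubated for 24 h in SM medium in 384-well plates predosed acoustically with drug (final 10 µM). Values are means of 3 replicates. Same SeMeCo high-content imaging drug screen: Selleck FDA-approved drugs at 10 µM, 24 h in SM medium, 384-well plates, 3 replicates.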

[2] = test system: Saccharomyces cerevisiae BY4741 SeMeCo community; test: z-score of prototroph abundance vs DMSO median; higher = larger share of this subpopulation than in DMSO controls; details: 10 µM; 24 h; SM minimal medium; subpopulation (auxotrophy): Prototroph
Procedure, shortened: (§1)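 A Saccharomyces cerevisiae BY4741 community carried four plasmids, each restoring one auxotrophy and encoding a distinct fluorescent protein. It was pre-grown overnight to OD600 1.0, diluted to 0.3, and 70 µl was added to 384-well plates acoustically predosed with library drugs (10 µM final), then grown 24 h in minimal SM medium. Cells were paraformaldehyde-fixed and imaged by automated confocal microscopy, with single-auxotroph fluorescent strains setting thresholds and autofluorescence correction. Each subpopulation's abundance was scored as a z-score against the vehicle-well median.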

[3] = test system: Saccharomyces cerevisiae BY4741 SeMeCo community; test: z-score of subpopulation abundance vs DMSO median, subpopulation auxotrophic for M; higher = larger share of this subpopulation than in DMSO controls; details: 10 µM; 24 h; SM minimal medium; subpopulation (auxotrophy): M
Procedure, shortened: as §1

[4] = test system: Saccharomyces cerevisiae BY4741 SeMeCo community; test: z-score of subpopulation abundance vs DMSO median, subpopulation auxotrophic for L; higher = larger share of this subpopulation than in DMSO controls; details: 10 µM; 24 h; SM minimal medium; subpopulation (auxotrophy): L
Procedure, shortened: as §1

[5] = test system: Saccharomyces cerevisiae BY4741 SeMeCo community; test: z-score of subpopulation abundance vs DMSO median, subpopulation auxotrophic for U; higher = larger share of this subpopulation than in DMSO controls; details: 10 µM; 24 h; SM minimal medium; subpopulation (auxotrophy): U
Procedure, shortened: as §1

[6] = test system: Saccharomyces cerevisiae BY4741 SeMeCo community; test: z-score of subpopulation abundance vs DMSO median, subpopulation auxotrophic for H; higher = larger share of this subpopulation than in DMSO controls; details: 10 µM; 24 h; SM minimal medium; subpopulation (auxotrophy): H
Procedure, shortened: as §1

[7] = test system: Saccharomyces cerevisiae BY4741 SeMeCo community; test: z-score of subpopulation abundance vs DMSO median, subpopulation auxotrophic for LU; higher = larger share of this subpopulation than in DMSO controls; details: 10 µM; 24 h; SM minimal medium; subpopulation (auxotrophy): LU
Procedure, shortened: as §1

[8] = test system: Saccharomyces cerevisiae BY4741 SeMeCo community; test: z-score of subpopulation abundance vs DMSO median, subpopulation auxotrophic for LM; higher = larger share of this subpopulation than in DMSO controls; details: 10 µM; 24 h; SM minimal medium; subpopulation (auxotrophy): LM
Procedure, shortened: as §1

[9] = test system: Saccharomyces cerevisiae BY4741 SeMeCo community; test: z-score of subpopulation abundance vs DMSO median, subpopulation auxotrophic for HM; higher = larger share of this subpopulation than in DMSO controls; details: 10 µM; 24 h; SM minimal medium; subpopulation (auxotrophy): HM
Procedure, shortened: as §1

[10] = test system: Saccharomyces cerevisiae BY4741 SeMeCo community; test: z-score of subpopulation abundance vs DMSO median, subpopulation auxotrophic for UM; higher = larger share of this subpopulation than in DMSO controls; details: 10 µM; 24 h; SM minimal medium; subpopulation (auxotrophy): UM
Procedure, shortened: as §1

[11] = test system: Saccharomyces cerevisiae BY4741 SeMeCo community; test: z-score of subpopulation abundance vs DMSO median, subpopulation auxotrophic for HL; higher = larger share of this subpopulation than in DMSO controls; details: 10 µM; 24 h; SM minimal medium; subpopulation (auxotrophy): HL
Procedure, shortened: as §1

[12] = test system: Saccharomyces cerevisiae BY4741 SeMeCo community; test: z-score of subpopulation abundance vs DMSO median, subpopulation auxotrophic for HLU; higher = larger share of this subpopulation than in DMSO controls; details: 10 µM; 24 h; SM minimal medium; subpopulation (auxotrophy): HLU
Procedure, shortened: as §1

[13] = test system: Saccharomyces cerevisiae BY4741 SeMeCo community; test: z-score of subpopulation abundance vs DMSO median, subpopulation auxotrophic for HLM; higher = larger share of this subpopulation than in DMSO controls; details: 10 µM; 24 h; SM minimal medium; subpopulation (auxotrophy): HLM
Procedure, shortened: as §1

[14] = test system: Saccharomyces cerevisiae BY4741 SeMeCo community; test: z-score of subpopulation abundance vs DMSO median, subpopulation auxotrophic for LUM; higher = larger share of this subpopulation than in DMSO controls; details: 10 µM; 24 h; SM minimal medium; subpopulation (auxotrophy): LUM
Procedure, shortened: as §1

[15] = test system: Saccharomyces cerevisiae BY4741 SeMeCo community; test: z-score of subpopulation abundance vs DMSO median, subpopulation auxotrophic for HLUM; higher = larger share of this subpopulation than in DMSO controls; details: 10 µM; 24 h; SM minimal medium; subpopulation (auxotrophy): HLUM
Procedure, shortened: as §1

[16] = test system: Saccharomyces cerevisiae BY4741 SeMeCo community; test: z-score of subpopulation abundance vs DMSO median, subpopulation auxotrophic for HU; higher = larger share of this subpopulation than in DMSO controls; details: 10 µM; 24 h; SM minimal medium; subpopulation (auxotrophy): HU
Procedure, shortened: as §1

[17] = test system: Saccharomyces cerevisiae BY4741 SeMeCo community; test: z-score of subpopulation abundance vs DMSO median, subpopulation auxotrophic for HUM; higher = larger share of this subpopulation than in DMSO controls; details: 10 µM; 24 h; SM minimal medium; subpopulation (auxotrophy): HUM
Procedure, shortened: as §1

SMILES: O=C1C(CC[S+]([O-])c2ccccc2)C(=O)N(c2ccccc2)N1c1ccccc1 (racemic) [(+/-)-Sulfinpyrazone]
- mean cell size [1]: 12.5 ± 0.2
- z-score of prototroph abundance [2]: 0.12
- z-score of subpopulation abundance [3]: -0.48
- z-score of subpopulation abundance [4]: -0.72
- z-score of subpopulation abundance [5]: -0.3
- z-score of subpopulation abundance [6]: -0.21
- z-score of subpopulation abundance [7]: 0.28
- z-score of subpopulation abundance [8]: 0.26
- z-score of subpopulation abundance [9]: 0.14
- z-score of subpopulation abundance [10]: 0.41
- z-score of subpopulation abundance [11]: -0.17
- z-score of subpopulation abundance [12]: 0.61
- z-score of subpopulation abundance [13]: 0.61
- z-score of subpopulation abundance [14]: 0.05
- z-score of subpopulation abundance [15]: -0.47

SMILES: Cc1onc(-c2ccccc2)c1C(=O)N[C@@H]1C(=O)N2[C@@H]1SC(C)(C)[C@@H]2C(=O)O [Oxacillin sodium monohydrate]
- mean cell size [1]: 12.04 ± 0.12
- z-score of prototroph abundance [2]: -0.42
- z-score of subpopulation abundance [3]: 0.02
- z-score of subpopulation abundance [4]: 0.52
- z-score of subpopulation abundance [5]: 0.36
- z-score of subpopulation abundance [6]: -0.05
- z-score of subpopulation abundance [7]: 0.83
- z-score of subpopulation abundance [8]: 0.23
- z-score of subpopulation abundance [9]: -0.14
- z-score of subpopulation abundance [16]: 0.32
- z-score of subpopulation abundance [10]: 0.41
- z-score of subpopulation abundance [11]: 0.94
- z-score of subpopulation abundance [12]: 0.2
- z-score of subpopulation abundance [13]: -0.54
- z-score of subpopulation abundance [14]: 0.47
- z-score of subpopulation abundance [15]: 0.03

SMILES: C[C@@H]1O[C@@H]1P(=O)(O)O [Fosfomycin Disodium]
- mean cell size [1]: 12 ± 0.14
- z-score of subpopulation abundance [3]: -0.48
- z-score of subpopulation abundance [4]: 0.72
- z-score of subpopulation abundance [6]: 0.63
- z-score of subpopulation abundance [7]: 0.6
- z-score of subpopulation abundance [8]: -0.25
- z-score of subpopulation abundance [16]: 0.04
- z-score of subpopulation abundance [10]: -0.18
- z-score of subpopulation abundance [11]: 0.86
- z-score of subpopulation abundance [12]: 0.52
- z-score of subpopulation abundance [13]: -0.12
- z-score of subpopulation abundance [14]: 0.06
- z-score of subpopulation abundance [15]: -0.05

SMILES: C#CCN[C@@H]1CCc2ccccc21 [Rasagiline]
- mean cell size [1]: 12.26 ± 0.11
- z-score of prototroph abundance [2]: 0.01
- z-score of subpopulation abundance [3]: -0.39
- z-score of subpopulation abundance [4]: -0.1
- z-score of subpopulation abundance [5]: 0.2
- z-score of subpopulation abundance [6]: -0.48
- z-score of subpopulation abundance [7]: 0.78
- z-score of subpopulation abundance [8]: -0.61
- z-score of subpopulation abundance [9]: -0.4
- z-score of subpopulation abundance [11]: -0.5
- z-score of subpopulation abundance [12]: -0.13
- z-score of subpopulation abundance [17]: -0.36
- z-score of subpopulation abundance [15]: 0.12

SMILES: Cc1c(OCC(F)(F)F)ccnc1C[S+]([O-])c1nc2ccccc2[nH]1 (stereo not drawn) [Lansoprazole]
- z-score of prototroph abundance [2]: -0.04
- z-score of subpopulation abundance [3]: -0.85
- z-score of subpopulation abundance [4]: 1.12
- z-score of subpopulation abundance [5]: -0.71
- z-score of subpopulation abundance [6]: 1.84
- z-score of subpopulation abundance [7]: -0.54
- z-score of subpopulation abundance [8]: 1.16
- z-score of subpopulation abundance [9]: -0.45
- z-score of subpopulation abundance [16]: 0.54
- z-score of subpopulation abundance [10]: -1.1
- z-score of subpopulation abundance [11]: 2.01
- z-score of subpopulation abundance [12]: 0.76
- z-score of subpopulation abundance [13]: 0.03
- z-score of subpopulation abundance [15]: 1.37

SMILES: CO/N=C(\C(=O)N[C@@H]1C(=O)N2C(C(=O)O)=C(CSc3nc(C)c(CC(=O)O)s3)CS[C@H]12)c1csc(N)n1 [Cefodizime Sodium]
- z-score of prototroph abundance [2]: 0.26
- z-score of subpopulation abundance [3]: -0.97
- z-score of subpopulation abundance [4]: -0.39
- z-score of subpopulation abundance [5]: 0.88
- z-score of subpopulation abundance [6]: -0.25
- z-score of subpopulation abundance [7]: 0.22
- z-score of subpopulation abundance [9]: -0.46
- z-score of subpopulation abundance [10]: 0.34
- z-score of subpopulation abundance [11]: -0.84
- z-score of subpopulation abundance [12]: -1.16
- z-score of subpopulation abundance [13]: -1.07
- z-score of subpopulation abundance [14]: -0.74

SMILES: COC(=O)C1=C(C)NC(C)=C(C(=O)OC(C)(C)CN(C)CCC(c2ccccc2)c2ccccc2)C1c1cccc([N+](=O)[O-])c1 (stereo not drawn) [Lercanidipine hydrochloride]
- mean cell size [1]: 12.3 ± 0.19
- z-score of prototroph abundance [2]: -0.42
- z-score of subpopulation abundance [3]: 0.32
- z-score of subpopulation abundance [4]: 1.4
- z-score of subpopulation abundance [5]: -1.5
- z-score of subpopulation abundance [6]: 2.45
- z-score of subpopulation abundance [7]: -0.32
- z-score of subpopulation abundance [8]: 1.89
- z-score of subpopulation abundance [9]: 2.19
- z-score of subpopulation abundance [16]: -0.84
- z-score of subpopulation abundance [10]: -1.34
- z-score of subpopulation abundance [11]: 1.84
- z-score of subpopulation abundance [12]: 0.32
- z-score of subpopulation abundance [17]: 0.37
- z-score of subpopulation abundance [14]: 0.24
